Assay in all cases: DAPPL (digital affinity profiling via proximity ligation, sequencing); 10 mM Tris-HCl pH 7.5, 50 mM NaCl, 1 mM DTT, 4% glycerol, room temperature, 30 min; GST-TFs on glutathione beads, 16-mer random dsDNA library, 0.1% formaldehyde crosslink after washing; high values mean tight binding
Common to all, as to settings: protein: recombinant; tags: N-terminal GST; dsDNA, one strand shown

The target in one experiment is T1, ERF (Homo sapiens, UniProt P50548 1-548).
T1 sequence: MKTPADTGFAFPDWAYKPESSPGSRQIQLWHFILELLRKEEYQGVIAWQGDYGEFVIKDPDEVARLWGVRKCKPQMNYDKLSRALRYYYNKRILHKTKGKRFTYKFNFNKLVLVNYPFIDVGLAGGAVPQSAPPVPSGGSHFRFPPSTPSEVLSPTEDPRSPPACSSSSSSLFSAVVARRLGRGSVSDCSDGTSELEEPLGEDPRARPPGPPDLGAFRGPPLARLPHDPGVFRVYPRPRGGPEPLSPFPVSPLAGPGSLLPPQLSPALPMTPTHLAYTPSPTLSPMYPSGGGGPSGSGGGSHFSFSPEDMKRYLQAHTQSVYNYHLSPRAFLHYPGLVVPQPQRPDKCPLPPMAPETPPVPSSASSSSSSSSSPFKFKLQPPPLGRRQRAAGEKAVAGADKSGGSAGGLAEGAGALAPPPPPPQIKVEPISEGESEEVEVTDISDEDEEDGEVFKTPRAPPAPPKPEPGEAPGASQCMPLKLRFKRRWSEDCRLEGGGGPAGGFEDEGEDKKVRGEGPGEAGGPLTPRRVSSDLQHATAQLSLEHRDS
The gist of the method:
(§1)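 Each value of binding signal is a hexamer's read frequency for a factor divided by the same hexamer's frequency in the tag-only sample. Barcoded, bead-captured GST fusions of human transcription factors made in yeast were pooled with that sample and incubated with 200 nmole of a random double-stranded 16-mer DNA library in Tris/NaCl/DTT/glycerol buffer at room temperature for 30 min. Washing, 0.1% formaldehyde crosslinking, proximity ligation, PCR and Illumina NextSeq500 sequencing followed.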

The target in another experiment is T2, ETV3L (Homo sapiens, UniProt Q6ZN32 1-361).
T2 sequence: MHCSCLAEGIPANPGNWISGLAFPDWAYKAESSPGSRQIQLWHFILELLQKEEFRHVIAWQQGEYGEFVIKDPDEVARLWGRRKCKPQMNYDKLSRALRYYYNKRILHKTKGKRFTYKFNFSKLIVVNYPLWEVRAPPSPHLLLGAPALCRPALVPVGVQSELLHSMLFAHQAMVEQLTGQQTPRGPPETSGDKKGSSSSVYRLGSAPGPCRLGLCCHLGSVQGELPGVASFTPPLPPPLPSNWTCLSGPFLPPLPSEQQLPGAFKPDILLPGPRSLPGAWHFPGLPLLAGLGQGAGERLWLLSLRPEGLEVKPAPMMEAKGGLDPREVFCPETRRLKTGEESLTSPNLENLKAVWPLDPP
The gist of the method:
as §1

The target in the next experiment is T3, ETS2 (Homo sapiens, UniProt P15036 1-469).
T3 sequence: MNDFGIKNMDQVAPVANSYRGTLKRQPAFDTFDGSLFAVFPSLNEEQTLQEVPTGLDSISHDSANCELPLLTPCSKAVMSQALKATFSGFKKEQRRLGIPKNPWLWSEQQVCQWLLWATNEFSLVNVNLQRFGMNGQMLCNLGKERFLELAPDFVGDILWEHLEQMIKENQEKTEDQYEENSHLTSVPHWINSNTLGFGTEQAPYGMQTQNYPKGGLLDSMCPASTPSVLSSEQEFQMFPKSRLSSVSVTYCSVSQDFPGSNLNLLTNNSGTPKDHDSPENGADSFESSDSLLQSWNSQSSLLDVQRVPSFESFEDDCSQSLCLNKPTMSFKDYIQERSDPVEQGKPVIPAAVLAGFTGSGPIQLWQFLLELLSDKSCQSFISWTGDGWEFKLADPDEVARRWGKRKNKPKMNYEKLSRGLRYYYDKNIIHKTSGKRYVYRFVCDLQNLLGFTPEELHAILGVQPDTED
The gist of the method:
as §1

In a further experiment the target is T4, SPDEF (Homo sapiens, UniProt O95238 1-335).
T4 sequence: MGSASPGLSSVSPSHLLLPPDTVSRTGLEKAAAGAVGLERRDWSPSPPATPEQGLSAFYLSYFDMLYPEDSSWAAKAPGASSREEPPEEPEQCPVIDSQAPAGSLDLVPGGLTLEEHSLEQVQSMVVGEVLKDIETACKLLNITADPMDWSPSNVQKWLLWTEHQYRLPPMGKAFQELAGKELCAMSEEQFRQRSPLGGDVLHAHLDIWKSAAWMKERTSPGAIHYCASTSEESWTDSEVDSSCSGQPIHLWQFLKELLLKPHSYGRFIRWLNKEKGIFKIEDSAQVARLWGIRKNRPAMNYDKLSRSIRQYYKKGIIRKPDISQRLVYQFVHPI
The method, boiled down: as §1

The target in a further experiment is T5, ETV7 (Homo sapiens, UniProt Q9Y603 1-341).
T5 sequence: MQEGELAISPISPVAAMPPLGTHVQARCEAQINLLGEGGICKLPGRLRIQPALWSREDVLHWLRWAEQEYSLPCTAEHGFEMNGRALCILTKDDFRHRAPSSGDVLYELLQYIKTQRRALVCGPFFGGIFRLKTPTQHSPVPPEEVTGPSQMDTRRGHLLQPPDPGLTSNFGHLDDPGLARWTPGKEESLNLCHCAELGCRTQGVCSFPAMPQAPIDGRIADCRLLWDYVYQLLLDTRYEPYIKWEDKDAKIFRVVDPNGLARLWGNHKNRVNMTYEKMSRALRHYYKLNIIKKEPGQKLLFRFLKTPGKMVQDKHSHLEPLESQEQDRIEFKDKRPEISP
The method, boiled down:
as §1

In a further experiment the target is T6, ELF5 (Homo sapiens, UniProt Q9UKW6-2 1-255).
T6 sequence: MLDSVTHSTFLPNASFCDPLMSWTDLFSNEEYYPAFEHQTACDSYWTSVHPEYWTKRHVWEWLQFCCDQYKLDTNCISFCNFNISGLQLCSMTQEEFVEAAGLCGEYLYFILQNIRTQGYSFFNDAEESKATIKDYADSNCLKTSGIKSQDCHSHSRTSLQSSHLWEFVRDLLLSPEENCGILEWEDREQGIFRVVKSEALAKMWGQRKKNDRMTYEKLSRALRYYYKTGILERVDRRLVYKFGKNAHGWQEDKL
The method, boiled down: as §1

In another experiment the target is ETV6 (Homo sapiens, UniProt P41212 1-452). The gist of the method: as §1
The next experiment concerns the target T7, ETV3 (Homo sapiens, UniProt P41162-2 1-143).
T7 sequence: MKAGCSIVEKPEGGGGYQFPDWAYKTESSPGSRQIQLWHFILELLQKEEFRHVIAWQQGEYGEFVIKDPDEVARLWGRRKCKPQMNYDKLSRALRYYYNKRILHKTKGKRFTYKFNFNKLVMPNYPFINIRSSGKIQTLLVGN
The method, boiled down: as §1

ETV6, sequence (P41212 whole entry): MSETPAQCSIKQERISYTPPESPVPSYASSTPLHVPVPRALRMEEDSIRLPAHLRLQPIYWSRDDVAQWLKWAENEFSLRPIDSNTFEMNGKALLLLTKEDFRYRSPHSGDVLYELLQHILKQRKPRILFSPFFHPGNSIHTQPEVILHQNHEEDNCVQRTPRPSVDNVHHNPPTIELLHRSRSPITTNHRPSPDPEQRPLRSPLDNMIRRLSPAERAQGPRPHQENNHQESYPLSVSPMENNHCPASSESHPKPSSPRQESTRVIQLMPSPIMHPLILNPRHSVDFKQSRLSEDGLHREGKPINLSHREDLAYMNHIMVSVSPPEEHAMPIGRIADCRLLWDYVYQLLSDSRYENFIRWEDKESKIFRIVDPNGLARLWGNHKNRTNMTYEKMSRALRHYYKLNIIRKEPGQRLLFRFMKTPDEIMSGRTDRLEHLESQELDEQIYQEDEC

Regarding CCCTGT, the binding signal with ERF is 1.19 fold enrichment (6-mer frequency, TF over GST control); in the experiment with ETV3L, 1.06 fold enrichment (6-mer frequency, TF over GST control); with ETS2, 1.06 fold enrichment (6-mer frequency, TF over GST control); in the experiment with SPDEF it was 1.02 fold enrichment (6-mer frequency, TF over GST control); with ETV7, 1.03 fold enrichment (6-mer frequency, TF over GST control); in the experiment with ELF5 it was 1.08 fold enrichment (6-mer frequency, TF over GST control). The binding signal with ETV6 was 1.06 fold enrichment (6-mer frequency, TF over GST control).
In the case of GAAAAC, the binding signal in the experiment with ERF is 1.11 fold enrichment (6-mer frequency, TF over GST control); in the experiment with ETV3L, 1.13 fold enrichment (6-mer frequency, TF over GST control); with ETS2, 1.11 fold enrichment (6-mer frequency, TF over GST control); with SPDEF, 1.07 fold enrichment (6-mer frequency, TF over GST control); in the experiment with ETV7, 1.13 fold enrichment (6-mer frequency, TF over GST control); in the experiment with ELF5 it was 1.16 fold enrichment (6-mer frequency, TF over GST control). For the same sequence, the binding signal in the experiment with ETV6 is 1.06 fold enrichment (6-mer frequency, TF over GST control).
Regarding TTATAG, the binding signal was 1.24 fold enrichment (6-mer frequency, TF over GST control) with ERF; 1.28 fold enrichment (6-mer frequency, TF over GST control) with ETV3L; 1.33 fold enrichment (6-mer frequency, TF over GST control) with ETS2; 1.19 fold enrichment (6-mer frequency, TF over GST control) in the experiment with SPDEF; 1.24 fold enrichment (6-mer frequency, TF over GST control) in the experiment with ETV7; 1.15 fold enrichment (6-mer frequency, TF over GST control) in the experiment with ELF5. Moreover, in the experiment with ETV6, the binding signal was 1.16 fold enrichment (6-mer frequency, TF over GST control).
As to ACGGCT, the binding signal with ERF is 1.16 fold enrichment (6-mer frequency, TF over GST control); in the experiment with ETV3L it was 1.23 fold enrichment (6-mer frequency, TF over GST control); in the experiment with ETS2, 1.19 fold enrichment (6-mer frequency, TF over GST control); with SPDEF it was 1.18 fold enrichment (6-mer frequency, TF over GST control); with ETV7, 1.03 fold enrichment (6-mer frequency, TF over GST control); with ELF5 it was 1.07 fold enrichment (6-mer frequency, TF over GST control). The binding signal with ETV3 was 1.11 fold enrichment (6-mer frequency, TF over GST control); with ETV6, 1.16 fold enrichment (6-mer frequency, TF over GST control).
In the case of GAAGTA, the binding signal in the experiment with ERF is 1.79 fold enrichment (6-mer frequency, TF over GST control); with ETV3L, 1.79 fold enrichment (6-mer frequency, TF over GST control); with ETS2, 2.08 fold enrichment (6-mer frequency, TF over GST control); with SPDEF, 2.1 fold enrichment (6-mer frequency, TF over GST control); with ETV7, 2.08 fold enrichment (6-mer frequency, TF over GST control); with ELF5, 2.34 fold enrichment (6-mer frequency, TF over GST control). For the same sequence, the binding signal was 2.11 fold enrichment (6-mer frequency, TF over GST control) with ETV3 and 2.52 fold enrichment (6-mer frequency, TF over GST control) with ETV6.
CCCACG: the binding signal with ERF is 1.13 fold enrichment (6-mer frequency, TF over GST control); in the experiment with ETV3L, 1.05 fold enrichment (6-mer frequency, TF over GST control); with ETS2, 1.17 fold enrichment (6-mer frequency, TF over GST control); with SPDEF it was 1.05 fold enrichment (6-mer frequency, TF over GST control); in the experiment with ETV7 it was 1.18 fold enrichment (6-mer frequency, TF over GST control); in the experiment with ELF5, 1.15 fold enrichment (6-mer frequency, TF over GST control). Also, the binding signal with ETV3 is 1.11 fold enrichment (6-mer frequency, TF over GST control); in the experiment with ETV6, 1.09 fold enrichment (6-mer frequency, TF over GST control).
As to ATGGCT, the binding signal is 1.27 fold enrichment (6-mer frequency, TF over GST control) with ERF; 1.37 fold enrichment (6-mer frequency, TF over GST control) in the experiment with ETV3L; 1.32 fold enrichment (6-mer frequency, TF over GST control) with ETS2; 1.23 fold enrichment (6-mer frequency, TF over GST control) with SPDEF; 1.34 fold enrichment (6-mer frequency, TF over GST control) in the experiment with ETV7; 1.25 fold enrichment (6-mer frequency, TF over GST control) with ELF5. Further, the binding signal with ETV3 is 1.33 fold enrichment (6-mer frequency, TF over GST control); with ETV6 it was 1.38 fold enrichment (6-mer frequency, TF over GST control).
